A short description of assay [1]: qHTS profiling for inhibitors of Plasmodium falciparum proliferation (AID 504749).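 Also: 0% = DMSO vehicle and full inhibition = artemisinin control; nearly all actives have a fitted effect of over 60% in size.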 The conditions noted are these: P. falciparum in erythrocytes, SYBR Green DNA, 72 h. The essentials: (§1)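 P. falciparum-infected erythrocytes (0.3% parasitemia, 2.5% hematocrit final) were exposed to compounds for 72 h at 37 C in 5% CO2, then lysed with SYBR Green buffer overnight at room temperature; parasite DNA fluorescence was normalized to artemisinin and DMSO controls.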
A general note: Quantitative high-throughput screening tests each substance at several concentrations.

The subject of a further assay is 3D7. The assay is described as above. The settings on record: P. falciparum in erythrocytes, SYBR Green DNA, 72 h; series mostly up to 28.7 µM. The essentials:
as §1

The test system of another assay is 7G8. The description is as above. The settings on record: P. falciparum in erythrocytes, SYBR Green DNA, 72 h; series mostly up to 28.7 µM. The essentials: as §1
Another assay concerns AA1029. The assay is described as above. The settings on record: P. falciparum in erythrocytes, SYBR Green DNA, 72 h; series mostly up to 28.7 µM. The essentials: as §1
A further assay has as its system AS120. Described as above. The conditions noted are these: P. falciparum in erythrocytes, SYBR Green DNA, 72 h; series mostly up to 28.7 µM. A digest of the protocol: as §1
A further assay relates to ATS189. The assay is described as above. The settings on record: P. falciparum in erythrocytes, SYBR Green DNA, 72 h; series mostly up to 28.7 µM. A digest of the protocol:
as §1

Another assay deals with ATS95. Described as above. The conditions noted are these: P. falciparum in erythrocytes, SYBR Green DNA, 72 h; series mostly up to 28.7 µM. The essentials:
as §1

In a further assay the test system is C2A. The description is as above. The settings on record: P. falciparum in erythrocytes, SYBR Green DNA, 72 h; series mostly up to 28.7 µM. The essentials:
as §1

The test system of a further assay is CP185. The description is as above. The conditions noted are these: P. falciparum in erythrocytes, SYBR Green DNA, 72 h; series mostly up to 28.7 µM. The essentials: as §1
Another assay concerns CP191. The description is as above. The conditions noted are these: P. falciparum in erythrocytes, SYBR Green DNA, 72 h; series mostly up to 28.7 µM. A digest of the protocol:
as §1

The test system of a further assay is CP192. The assay is described as above. The conditions noted are these: P. falciparum in erythrocytes, SYBR Green DNA, 72 h; series mostly up to 28.7 µM. A digest of the protocol: as §1
The test system of another assay is CP194. The description is as above. The conditions noted are these: P. falciparum in erythrocytes, SYBR Green DNA, 72 h; series mostly up to 28.7 µM. A digest of the protocol: as §1
The test system of a further assay is CP201. Described as above. The conditions noted are these: P. falciparum in erythrocytes, SYBR Green DNA, 72 h; series mostly up to 28.7 µM. A digest of the protocol: as §1
A further assay deals with CP203. The description is as above. The settings on record: P. falciparum in erythrocytes, SYBR Green DNA, 72 h; series mostly up to 28.7 µM. A digest of the protocol: as §1
The next assay relates to CP211. The description is as above. The conditions noted are these: P. falciparum in erythrocytes, SYBR Green DNA, 72 h; series mostly up to 28.7 µM. A digest of the protocol: as §1
The subject of a further assay is CP217. The assay is described as above. The conditions noted are these: P. falciparum in erythrocytes, SYBR Green DNA, 72 h; series mostly up to 28.7 µM. A digest of the protocol: as §1
For another assay, the system named is CP237. Described as above. The conditions noted are these: P. falciparum in erythrocytes, SYBR Green DNA, 72 h; series mostly up to 28.7 µM. The essentials:
as §1

The nature of assay [2]: qHTS for identification of novel therapeutic agents for treatment of microphthalmiaassociated transcription factor (MiT) renal cell carcinoma (RCC) (AID 1963991; calls by dose curve; also: potency is read from the fitted curve at half-maximal effect). The conditions noted are these: CellTiter-Glo, 48 h; for z-score: stronger effect = lower value. The essentials:
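Three TFE3-fusion RCC cell lines (UOK109, UOK124, UOK145), 500 cells/well, were exposed to the 1912-compound MIPE 4.0 library for 48 hours at 37 C. Viability was read by CellTiter-Glo luminescence, normalised to DMSO (100%) and empty wells (0%), with 11-concentration curve fits.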

The test system of another assay is CP215. The assay can be described thus: qHTS profiling for inhibitors of Plasmodium falciparum proliferation (AID 504749).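 Also: 0% = DMSO vehicle and full inhibition = artemisinin control; nearly all actives have a fitted effect of over 60% in size.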 The conditions noted are these: P. falciparum in erythrocytes, SYBR Green DNA, 72 h; series mostly up to 28.7 µM. The essentials: as §1
[3] abbreviates: at 28.7 µM (top of the series), parasite line A.
[4] abbreviates: at 28.7 µM (top of the series), parasite line B.
[5] abbreviates: TFE3-RCC UOK109 viability, measured here: UOK109 Z-AUC.
Setting [6] is: TFE3-RCC viability, measured here: UOK124 Z-AUC.
Setting [7] is: TFE3-RCC viability, measured here: UOK145 Z-AUC.

Results filed as inconclusive are left out. The source made the active and inactive calls. Unless noted, calls follow the shape of the dose curve; as a rule, active = well fitted inhibition curve with a large enough effect; inconclusive = small, poorly fitted or top-dose-only effect; inactive = flat fitted curve, though single readings scatter.

This passage reports activity, negative = inhibition, Potency and z-score results from PubChem BioAssay (NCATS).

Consider `Cc1ncc([N+](=O)[O-])n1CCO`, for which the figures for the activity, negative = inhibition in assay [1] (setting [3]) and in assay [1] (setting [4]) were -7.64% (inactive) and 6.06% (inactive), respectively. Moreover, the Potency result in the assay on 3D7, in the assay with 7G8, in the assay with AA1029, in the assay with AS120, with ATS189 and in the assay with ATS95 was “inactive” throughout. The Potency result with C2A, in the assay with CP185, with CP191, in the assay with CP192, in the assay on CP194 and in the assay with CP201 was “inactive” in each case. In addition, the Potency entry with CP203, in the assay with CP211, in the assay with CP217 and in the assay with CP237 was “inactive” in each case.

Take `COc1ccccc1OCC(O)COC(N)=O` (centres undefined): the z-score amounted to 0.0196 in [2] (setting [5]), 0.974 in assay [2] (setting [6]) and 0.377 in assay [2] (setting [7]).

As for `CCN(CC)CC#CCOC(=O)C(O)(c1ccccc1)C1CCCCC1` (centres undefined), the z-score worked out at 0.714 in assay [2] (setting [5]), 0.353 in assay [2] (setting [6]) and 0.607 in assay [2] (setting [7]).

Turning to `CNS(=O)(=O)Cc1ccc2[nH]cc(CCN(C)C)c2c1`, the figures for the z-score in assay [2] (setting [5]), in assay [2] (setting [6]) and in assay [2] (setting [7]) were 0.748, 0.938 and 0.747, respectively. In addition, the activity, negative = inhibition in assay [1] (setting [3]) is -10.9% (inactive); in assay [1] (setting [4]) it was -3.89% (inactive). In addition, the Potency result with 3D7, in the assay with 7G8, in the assay on AA1029, in the assay on AS120, in the assay with ATS189 and in the assay on ATS95 was “inactive” throughout. The Potency entry in the assay on C2A, in the assay on CP185, with CP191, with CP192, in the assay with CP194 and with CP201 was “inactive” throughout. Also, the Potency entry in the assay on CP211, with CP217 and in the assay with CP237 was “inactive” each time.

Take `N[C@@H](C(=O)N[C@@H]1C(=O)N2C(C(=O)O)=C(Cl)CS[C@H]12)c1ccccc1`: the z-score in assay [2] (setting [5]) came out at 1.18; in [2] (setting [6]), 0.137; in assay [2] (setting [7]) it was 0.843. The figures for the activity, negative = inhibition in assay [1] (setting [3]) and in assay [1] (setting [4]) were 10% (inactive) and -2.02% (inactive), respectively. Also, the Potency result in the assay on 3D7, in the assay with 7G8, in the assay on AA1029, in the assay with AS120, in the assay with ATS189 and with ATS95 was “inactive” in each case. Further, the Potency result with C2A, with CP185, in the assay on CP191, with CP192, with CP194 and in the assay with CP201 was “inactive” each time. Also, the Potency result in the assay on CP203, in the assay with CP211, with CP215, in the assay with CP217 and in the assay on CP237 was “inactive” each time.

Consider `O=NN(CCCl)C(=O)NC1CCCCC1`, for which the z-score in [2] (setting [5]) was 0.385; in assay [2] (setting [6]), 1.51; in [2] (setting [7]), 1.28. Besides, the activity, negative = inhibition was 5.42% (inactive) in assay [1] (setting [3]) and 5.97% (inactive) in assay [1] (setting [4]). Also, the Potency result in the assay on 3D7, in the assay with 7G8, in the assay with AA1029, with AS120, with ATS189 and with ATS95 was “inactive” throughout. The Potency entry in the assay on C2A, with CP185, in the assay on CP191, in the assay with CP192, in the assay with CP194 and with CP201 was “inactive” each time. Besides, the Potency result in the assay on CP211, with CP215, with CP217 and in the assay on CP237 was “inactive” each time.

Turning to `Nc1nc(F)nc2c1ncn2[C@@H]1O[C@H](CO)[C@@H](O)[C@@H]1O`, the Potency in assay [2] (TFE3-RCC UOK109 viability, active = Z-AUC below -0.8 in all three lines) is 372 nM (active). Also, the results for the z-score in assay [2] (setting [5]), in assay [2] (setting [6]) and in assay [2] (setting [7]) were -1.54, -1.3 and -1.61, respectively.

For `CN(C)CCc1c[nH]c2ccc(C[C@H]3COC(=O)N3)cc12`, the z-score is 0.402 in assay [2] (setting [5]), -0.14 in [2] (setting [6]) and 0.58 in assay [2] (setting [7]).

For `Nc1ccc(S(=O)(=O)Nc2ccccn2)cc1`, the z-score in [2] (setting [5]) is 1.57; in [2] (setting [6]) it was 0.543; in [2] (setting [7]) it was 0.723. Also, the activity, negative = inhibition in assay [1] (at 12.8 µM (top of the series), parasite line A) is -13.7% (inactive); in assay [1] (at 12.8 µM (top of the series), parasite line B), -1.88% (inactive). Moreover, the Potency result in the assay on 3D7, in the assay on 7G8, in the assay with AA1029, in the assay on AS120, with ATS189 and in the assay on C2A was “inactive” throughout. Besides, the Potency result in the assay on CP185, in the assay with CP191, with CP192, in the assay on CP194, with CP201 and in the assay on CP211 was “inactive” each time. For the same compound, the Potency result with CP215, with CP217 and in the assay on CP237 was “inactive” throughout.
